About 7,900 targets were measured; listed, in parts, are those with a hit and a random draw of the rest. About 0.6% of all pairs of compound and target were hits.
What was measured:
Assay in all cases: log2 fold change, soluble protein after heating vs DMSO (PISA); higher = thermal stabilisation; K562 cells, 10 uM, 30 min; active = over 0.2 and 3.5 SD of the protein, either way, in both replicates (recomputed)
[1] = compound: C1=CC=C(C=C1)[C@H](COC2=CC3=C(C=C2)NC(=O)N3)NC(=O)C4=CC=CN(C4=O)CC5=CC(=C(C=C5)F)F
Method in brief: (§1)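 K562 cells at 2×10^6 cells/mL were given 10 μM compound for 30 min. Aliquots then went through 3 min of heating across 48°C-58°C, were pooled, and were extracted in PBS with 0.5% NP-40 at 4°C, and the supernatant after 21,000xg for 90 min was quantified by TMTpro 16plex LC-MS/MS with channel sums equalised. Thermal stability relative to control samples, from duplicates, is given as log2 fold change.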

[2] = compound: CC1=C(SC2=C1C(=N[C@H](C3=NN=C(N32)C)CC(=O)N)C4=CC=C(C=C4)Cl)C
Method in brief: as §1

[3] = compound: CC1=C2C(=CC=C1)N=C(N(C2=O)C3=CC=CC=C3C)CN4C=NC5=C(N=CN=C54)N
Method in brief: as §1

[4] = compound: Cc1sc2c(c1C)C(c1ccc(Cl)cc1)=N[C@@H](CC(=O)OC(C)(C)C)c1nnc(C)n1-2
Method in brief: as §1

[5] = compound: c1ccc([C@@H]2C[C@H]2NC2CCNCC2)cc1
Method in brief: as §1

Measured: log2 fold change

MAPK9 (UniProt P45984)
inactive: [1] 0.015 | [2] 0.015 | [3] 0.039 | [4] -0.042 | [5] 0.004

LMNB1 (UniProt P20700)
Chain of UniProt P20700 (P20700 whole entry, looked up): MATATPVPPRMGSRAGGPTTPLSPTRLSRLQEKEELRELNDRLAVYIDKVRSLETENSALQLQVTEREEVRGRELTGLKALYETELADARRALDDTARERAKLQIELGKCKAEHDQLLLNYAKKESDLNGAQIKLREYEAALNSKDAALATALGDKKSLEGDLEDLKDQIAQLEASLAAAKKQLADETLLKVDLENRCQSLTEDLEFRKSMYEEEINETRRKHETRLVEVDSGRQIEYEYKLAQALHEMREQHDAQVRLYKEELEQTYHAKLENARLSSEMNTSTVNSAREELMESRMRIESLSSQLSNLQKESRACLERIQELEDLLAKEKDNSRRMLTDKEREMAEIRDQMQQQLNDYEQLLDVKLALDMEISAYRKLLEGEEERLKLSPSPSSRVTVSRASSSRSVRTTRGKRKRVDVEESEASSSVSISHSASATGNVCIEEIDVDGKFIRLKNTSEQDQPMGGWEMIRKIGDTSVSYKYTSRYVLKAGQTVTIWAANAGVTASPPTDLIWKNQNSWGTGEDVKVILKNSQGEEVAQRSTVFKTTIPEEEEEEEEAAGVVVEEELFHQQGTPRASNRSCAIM
inactive: [1] 0.08 | [2] -0.005 | [3] -0.009 | [4] -0.018 | [5] 0.042

MGST3 (UniProt O14880)
inactive: [1] 0.046 | [2] 0.032 | [3] 0.005 | [4] 0.006 | [5] 0.054

LARP4B (UniProt Q92615)
Chain of UniProt Q92615 (Q92615 whole entry, looked up): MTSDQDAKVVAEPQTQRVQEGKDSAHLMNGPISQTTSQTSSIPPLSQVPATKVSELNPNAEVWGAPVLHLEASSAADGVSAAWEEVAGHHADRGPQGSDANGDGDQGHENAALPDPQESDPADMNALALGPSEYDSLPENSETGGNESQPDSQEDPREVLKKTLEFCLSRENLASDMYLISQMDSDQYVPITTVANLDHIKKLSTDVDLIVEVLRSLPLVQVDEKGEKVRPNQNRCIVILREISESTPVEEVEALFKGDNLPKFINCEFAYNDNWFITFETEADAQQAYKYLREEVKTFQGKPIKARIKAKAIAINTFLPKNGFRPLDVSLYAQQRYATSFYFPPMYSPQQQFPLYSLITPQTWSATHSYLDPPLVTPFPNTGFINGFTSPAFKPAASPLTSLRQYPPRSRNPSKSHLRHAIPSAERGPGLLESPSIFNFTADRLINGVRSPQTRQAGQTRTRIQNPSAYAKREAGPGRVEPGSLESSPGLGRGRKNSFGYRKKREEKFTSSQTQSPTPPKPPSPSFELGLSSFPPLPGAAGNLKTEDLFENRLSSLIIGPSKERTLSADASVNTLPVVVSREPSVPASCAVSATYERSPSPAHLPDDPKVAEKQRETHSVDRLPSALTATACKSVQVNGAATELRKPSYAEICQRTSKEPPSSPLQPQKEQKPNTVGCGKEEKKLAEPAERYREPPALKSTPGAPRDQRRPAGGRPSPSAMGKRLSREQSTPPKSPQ
inactive: [1] -0.003 | [2] -0.013 | [3] 0 | [4] 0.081 | [5] -0.014

MAP4K4 isoform 3 (UniProt O95819)
active: [5] 0.264
inactive: [1] 0.009 | [2] 0.032 | [3] 0.044 | [4] 0.04

MICOS13 (UniProt Q5XKP0)
inactive: [1] -0.018 | [2] 0.07 | [3] -0.032 | [4] 0 | [5] 0.003

MAPRE3 (UniProt Q9UPY8)
inactive: [1] -0.042 | [2] 0.011 | [3] 0.026 | [4] -0.01 | [5] -0.014

KLC2 (UniProt Q9H0B6)
Chain of UniProt Q9H0B6 (Q9H0B6 whole entry, looked up): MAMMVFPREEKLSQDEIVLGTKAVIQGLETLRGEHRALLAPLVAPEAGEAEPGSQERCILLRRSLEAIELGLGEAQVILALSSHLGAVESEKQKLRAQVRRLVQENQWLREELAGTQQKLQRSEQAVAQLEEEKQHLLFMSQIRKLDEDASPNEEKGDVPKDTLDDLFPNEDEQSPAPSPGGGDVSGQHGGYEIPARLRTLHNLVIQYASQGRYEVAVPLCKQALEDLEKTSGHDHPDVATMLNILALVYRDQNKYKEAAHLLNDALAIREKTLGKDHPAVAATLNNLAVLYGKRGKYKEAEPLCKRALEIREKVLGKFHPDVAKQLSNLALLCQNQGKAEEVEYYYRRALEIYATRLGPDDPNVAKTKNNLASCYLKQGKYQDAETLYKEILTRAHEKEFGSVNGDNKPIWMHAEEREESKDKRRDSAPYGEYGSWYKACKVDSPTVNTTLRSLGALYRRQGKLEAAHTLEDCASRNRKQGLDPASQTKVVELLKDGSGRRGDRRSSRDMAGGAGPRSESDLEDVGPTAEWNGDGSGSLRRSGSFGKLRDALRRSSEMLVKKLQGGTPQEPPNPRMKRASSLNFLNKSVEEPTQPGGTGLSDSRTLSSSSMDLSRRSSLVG
inactive: [1] -0.046 | [2] 0.085 | [3] 0.118 | [4] 0.032 | [5] 0

IK (UniProt Q13123)
Chain of UniProt Q13123 (Q13123 whole entry, looked up): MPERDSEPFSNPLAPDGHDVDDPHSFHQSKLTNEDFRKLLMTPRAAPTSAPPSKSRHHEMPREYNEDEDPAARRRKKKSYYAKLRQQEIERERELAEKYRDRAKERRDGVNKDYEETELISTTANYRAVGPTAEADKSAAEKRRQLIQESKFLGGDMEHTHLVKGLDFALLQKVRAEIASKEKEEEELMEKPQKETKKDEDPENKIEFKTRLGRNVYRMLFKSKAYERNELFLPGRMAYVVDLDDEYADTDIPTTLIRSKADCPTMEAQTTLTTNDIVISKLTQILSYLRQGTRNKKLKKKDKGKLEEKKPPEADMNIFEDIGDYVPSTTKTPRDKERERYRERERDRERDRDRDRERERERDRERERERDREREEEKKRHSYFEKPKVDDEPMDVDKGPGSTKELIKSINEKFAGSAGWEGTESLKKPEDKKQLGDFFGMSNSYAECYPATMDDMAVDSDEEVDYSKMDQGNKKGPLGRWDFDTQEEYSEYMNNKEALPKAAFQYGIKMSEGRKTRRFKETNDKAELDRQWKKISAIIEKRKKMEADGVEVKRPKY
inactive: [1] 0.023 | [2] -0.067 | [3] -0.006 | [4] 0.041 | [5] -0.045

IRAK4 (UniProt Q9NWZ3)
Chain of UniProt Q9NWZ3 (Q9NWZ3 whole entry, looked up): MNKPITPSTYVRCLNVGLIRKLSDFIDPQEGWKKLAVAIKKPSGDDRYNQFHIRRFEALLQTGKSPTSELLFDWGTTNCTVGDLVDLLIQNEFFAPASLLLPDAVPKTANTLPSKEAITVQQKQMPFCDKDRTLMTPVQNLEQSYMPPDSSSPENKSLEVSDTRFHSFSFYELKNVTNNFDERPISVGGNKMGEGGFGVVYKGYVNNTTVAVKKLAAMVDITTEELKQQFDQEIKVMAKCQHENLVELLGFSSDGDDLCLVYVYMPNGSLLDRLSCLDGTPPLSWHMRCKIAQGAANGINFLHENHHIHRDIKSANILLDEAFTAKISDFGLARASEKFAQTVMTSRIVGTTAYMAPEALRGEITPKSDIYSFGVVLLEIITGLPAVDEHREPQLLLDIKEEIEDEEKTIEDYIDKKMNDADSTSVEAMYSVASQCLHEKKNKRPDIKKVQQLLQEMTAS
inactive: [1] -0.077 | [2] -0.006 | [3] 0.009 | [4] -0.012 | [5] -0.056

KTN1 (UniProt Q86UP2)
inactive: [1] 0.005 | [2] -0.012 | [3] 0.019 | [4] 0.036 | [5] 0.001

MFF (UniProt Q9GZY8)
Chain of UniProt Q9GZY8 (Q9GZY8 whole entry, looked up): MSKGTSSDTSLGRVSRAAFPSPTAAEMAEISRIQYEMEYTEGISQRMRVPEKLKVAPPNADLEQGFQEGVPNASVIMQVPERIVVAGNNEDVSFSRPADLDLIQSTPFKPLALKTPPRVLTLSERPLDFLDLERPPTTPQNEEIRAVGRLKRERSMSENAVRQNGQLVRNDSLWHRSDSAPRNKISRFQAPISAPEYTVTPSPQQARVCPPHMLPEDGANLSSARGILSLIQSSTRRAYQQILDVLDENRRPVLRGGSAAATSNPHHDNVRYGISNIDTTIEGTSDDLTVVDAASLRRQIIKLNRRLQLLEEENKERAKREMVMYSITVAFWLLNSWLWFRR
inactive: [1] -0.013 | [2] 0.041 | [3] 0.064 | [4] -0.017 | [5] -0.001

MEPCE (UniProt Q7L2J0)
inactive: [1] 0.017 | [2] 0.001 | [3] 0.064 | [4] 0.028 | [5] 0.008

MAGEA8 (UniProt P43361)
inactive: [1] 0.075 | [2] -0.035 | [3] 0.02 | [4] -0.119 | [5] 0.077

LMNA (UniProt P02545)
inactive: [1] 0.043 | [2] -0.016 | [3] -0.044 | [4] -0.017 | [5] 0.052

LMNB2 (UniProt Q03252)
inactive: [1] 0.04 | [2] 0.052 | [3] 0.062 | [4] -0.04 | [5] 0.053

LAMP2 isoform 2 (UniProt P13473)
inactive: [1] 0.051 | [2] -0.015 | [3] 0.04 | [4] 0.052 | [5] 0.007

MAPKAPK2 (UniProt P49137)
inactive: [1] -0.047 | [2] 0.064 | [3] 0.012 | [4] 0.013 | [5] -0.056

KDM5D isoform 3 (UniProt Q9BY66)
inactive: [1] 0.2 | [2] 0.086 | [3] 0.102 | [4] -0.022 | [5] 0.037

KIAA1324L (UniProt A8MWY0)
inactive: [1] 0.041 | [2] 0.044 | [3] 0 | [4] -0.001 | [5] 0.035

LTO1 (UniProt Q8WV07)
Chain of UniProt Q8WV07 (Q8WV07 whole entry, looked up): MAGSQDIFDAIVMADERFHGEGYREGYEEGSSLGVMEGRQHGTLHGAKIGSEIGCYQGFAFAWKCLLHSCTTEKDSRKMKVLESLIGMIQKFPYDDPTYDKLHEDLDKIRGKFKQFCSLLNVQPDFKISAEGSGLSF
inactive: [1] 0.054 | [2] -0.02 | [3] 0.142 | [4] -0.062 | [5] 0.03

MAP4 (UniProt E7EVA0)
inactive: [1] -0.009 | [2] -0.15 | [3] -0.095 | [4] 0.096 | [5] 0.005

KLHDC4 (UniProt Q8TBB5)
inactive: [1] 0.048 | [2] -0.074 | [3] -0.165 | [4] 0.084 | [5] -0.047

MAGI1 (UniProt Q96QZ7)
Chain of UniProt Q96QZ7 (Q96QZ7 whole entry, looked up): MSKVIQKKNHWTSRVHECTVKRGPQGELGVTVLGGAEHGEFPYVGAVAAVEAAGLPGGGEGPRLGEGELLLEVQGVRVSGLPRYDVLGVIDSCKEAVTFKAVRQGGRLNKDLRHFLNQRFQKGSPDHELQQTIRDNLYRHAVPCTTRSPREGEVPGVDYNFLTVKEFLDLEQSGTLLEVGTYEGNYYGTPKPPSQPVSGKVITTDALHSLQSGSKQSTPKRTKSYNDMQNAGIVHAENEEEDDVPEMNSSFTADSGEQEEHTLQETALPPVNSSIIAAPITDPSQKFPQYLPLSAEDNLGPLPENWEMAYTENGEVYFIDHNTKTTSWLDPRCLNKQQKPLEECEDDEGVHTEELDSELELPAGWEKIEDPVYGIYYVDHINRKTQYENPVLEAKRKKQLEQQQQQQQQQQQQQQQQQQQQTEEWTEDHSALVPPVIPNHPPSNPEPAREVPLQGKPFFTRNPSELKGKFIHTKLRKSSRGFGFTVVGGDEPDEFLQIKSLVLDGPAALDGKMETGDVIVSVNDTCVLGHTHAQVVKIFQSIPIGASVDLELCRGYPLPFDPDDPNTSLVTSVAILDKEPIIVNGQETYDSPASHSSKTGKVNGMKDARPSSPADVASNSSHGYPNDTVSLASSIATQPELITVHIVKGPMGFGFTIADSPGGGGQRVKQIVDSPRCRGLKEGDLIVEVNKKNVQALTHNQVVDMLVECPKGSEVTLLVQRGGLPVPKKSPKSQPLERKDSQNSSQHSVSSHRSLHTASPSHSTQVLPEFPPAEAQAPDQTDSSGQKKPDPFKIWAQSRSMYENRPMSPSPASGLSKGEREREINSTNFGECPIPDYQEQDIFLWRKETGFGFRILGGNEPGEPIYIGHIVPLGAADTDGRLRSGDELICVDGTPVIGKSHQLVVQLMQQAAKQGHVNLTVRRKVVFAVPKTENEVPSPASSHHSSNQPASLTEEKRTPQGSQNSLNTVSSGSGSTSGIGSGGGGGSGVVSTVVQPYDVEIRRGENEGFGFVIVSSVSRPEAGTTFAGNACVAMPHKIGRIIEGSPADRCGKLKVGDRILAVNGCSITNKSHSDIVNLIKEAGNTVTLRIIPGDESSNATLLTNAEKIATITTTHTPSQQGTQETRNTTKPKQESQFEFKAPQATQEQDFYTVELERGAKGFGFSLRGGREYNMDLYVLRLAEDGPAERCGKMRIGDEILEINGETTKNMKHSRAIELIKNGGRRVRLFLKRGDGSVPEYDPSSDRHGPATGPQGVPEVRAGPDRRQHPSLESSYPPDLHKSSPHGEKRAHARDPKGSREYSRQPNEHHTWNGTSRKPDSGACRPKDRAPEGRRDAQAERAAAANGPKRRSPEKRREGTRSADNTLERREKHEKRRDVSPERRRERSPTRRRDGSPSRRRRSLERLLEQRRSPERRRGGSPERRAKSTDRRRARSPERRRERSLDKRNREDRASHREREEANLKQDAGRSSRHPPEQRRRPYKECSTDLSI
inactive: [1] 0.025 | [2] -0.026 | [3] -0.005 | [4] 0.054 | [5] -0.016

MAP3K20 (UniProt Q9NYL2)
inactive: [1] 0.02 | [2] -0.037 | [3] 0.017 | [4] 0.005 | [5] 0.022

From the supplement of paper PMC10849652
